Bioassay records (PubChem)
Pf Dd2 growth – blocks in vitro growth of P. falciparum Dd2. actives 4.3% (n = 120,000). P. falciparum Dd2 growth, SYBR Green, 72 h. Potency, µM (series often up to 28.9 µM), without a hit: at the top dose activity, negative = inhibition, usual class: inhibitors; active = well fitted inhibition curve with a large enough effect;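 note: plate controls were DMSO vehicle for no effect and reference drug for full effect; nearly all actives have a fitted effect of over 65% in size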
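Readout: SYBR Green fluorescence, 485 nm excitation, 535 nm emission, after ~16 h lysis at 37C. Before that, Dd2-infected red cells (2.5% hematocrit) grew 72 h with compound, 29 uM top final concentration.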
Numbers without * were called inactive; i = inactive; ! = not active in a repeat; [ ] = another dose, or the depositor's remark. This excerpt belongs to a sample that is enriched for hits. Potency is the fitted concentration of half-maximal effect.

SMILES | Pf Dd2 growth
Cc1ccsc1CN1CCc2n[nH]c(=O)n2CC1 | i
CCc1ccc(N(CC)C(=O)c2cn(C)c(=O)c3cc(OC)c(OC)cc23)cc1 | i
Fc1ccc(CNCc2cccnc2N2CCN(c3ccccn3)CC2)cc1F | 5µM*
COc1ccc(S(=O)(=O)c2c(Nc3ccccc3F)sc(C(=O)c3cccc(OC)c3)c2N)cc1 | 11µM*
COCCN1C(=O)[C@@H]2C[C@@H](CN2Cc2ccc(C#N)cc2)Oc2ccccc21 | -11%[44.1 µM]
Cc1ccc(-c2onc(C)c2C)cc1S(=O)(=O)NC1CCCCC1 | 24%
OC1(CN2CCN(c3cnccn3)CC2)CNCCOC1 (stereo unspecified) | -7%
COCCNC(=O)C1CN(c2ccccc2)C(=O)N1 (stereo unspecified) | 12%[44.1 µM]
Cc1cc(F)ccc1OC1CN(Cc2cccnc2)C1 | 6.3µM*
COc1ccc(C(=O)N2CCCCCCN(C)C(=O)[C@@H]3CCC[C@@H]32)cc1 | -2%
CN(C)C(Cn1cc(-c2cncnc2)nn1)c1ccccc1Cl (stereo unspecified) | -17%
CC(=O)Nc1ccc([S+](=O)([O-])N2CCC3(CC2)CN(C(C)=O)Cc2ccccc2O3)cc1 | -15%
COc1ccc(C2=NS(=O)(=O)N(C)C(C(=O)Nc3cc(C)ccc3O)=C2)cc1OC | -6%
COc1ccc(OC)c(CCNC(=O)c2cnn(-c3ccccc3Cl)c2C2CCN(C(=O)OC(C)(C)C)CC2)c1 | 7.9µM*
Cc1cccc(N2CCN(C(=O)c3cc4c(=O)n(C)c5ccccc5c4s3)CC2C)c1 (stereo unspecified) | 5%
COC[C@@H]1CN(C(=O)c2ccoc2)C[C@H]1c1ccncc1 | 23%
Cn1ncc(C(=O)N2CCN(c3ccccc3)CC2)c1C1CCN(C(=O)OC(C)(C)C)CC1 | i
CCN(CC)CCCNC(=O)c1nn(C)c2c1CSc1ccccc1-2 | 5.6µM*
COc1ccc(CC(=O)N2CC[C@H]3CC(=O)N(Cc4ccc5c(c4)OCO5)CC[C@H]3C2)cc1 | 28%
COc1cc(NC(=O)Cn2ccn3nc(-c4ccc(F)cc4)c(CO)c3c2=O)cc(OC)c1OC | i
CSc1ccc(-c2ccc3c(c2)C(=O)N2CCN(C(=O)C4CCCCC4)C[C@@H]2C(=O)N3)cc1 | 8.9µM*
Cc1ccc(NC(=O)[C@H](Cc2ccccc2)N2Cc3ccccc3C2=O)cc1F | -24%
CC(C)Cc1cnc(-c2ccccc2)[nH]1 | 16µM*
CNC(C)c1ccc(F)cc1 (stereo unspecified) | -9%[44.1 µM]
Cc1cc(CN2CCOc3c(O)cc(-c4ccccc4C)cc3C2)on1 | -27%
SMILES | Pf Dd2 growth
COCCNC(=O)c1ccc2c(c1)N(C)C(CC(=O)NCc1ccoc1)CO2 (stereo unspecified) | -1%
O=C(NCCc1ccccc1)C1c2ccccc2C(=O)N(Cc2ccccc2)C12CCCC2 (stereo unspecified) | i
COc1ccccc1OCCn1c(NC(=O)c2ccccc2Cl)nc2ccccc21 | -9%
Cc1ncccc1C(=O)N1C[C@@H](COCC2CC2)[C@H](c2ccccn2)C1 | i
COc1cccc(-c2cc(C3CCN(C(=O)Nc4cccc(SC)c4)CC3)[nH]n2)c1 | -28%
O=C1CC(c2ccccc2)N(C(=O)c2cccs2)CCCCCN1 (stereo unspecified) | -7%
CO[C@H]1C(=O)N(C(C)C)[C@H]1C1CCN(Cc2cccc(F)c2)CC1 | -25%
Cc1noc(C)c1CN1CCCN(S(=O)(=O)c2ccccc2)CCC(=O)NCC1 | -2%
COc1cccc(N2C(=O)NC(=NC3CCCCC3)C23CCCN(C(=O)c2ccc(C)cc2)C3)c1 (stereo unspecified) | 13%
COc1cccc(CNC(=O)CCC2CCN(C(=O)c3ccccc3F)CC2)c1 | -5%
CC(C)c1ccc(N2C(=O)CSC23C(=O)N(Cc2ccccc2)c2ccccc23)cc1 (stereo unspecified) | i
Cc1ncccc1C(=O)N1CCC2(CCC(=O)N(CC3CC3)CC2)CC1 | i
CC1(c2ccccc2)N(Cc2ccccc2C#N)C(=O)OC12CCN(C(=O)Cc1ccc3c(c1)OCO3)CC2 (stereo unspecified) | -12%
COc1ccc(-c2cn(C[C@H]3CC4CCN3C[C@@H]4C(=O)N3CCN(c4ccccc4OC)CC3)nn2)cc1 (stereo partly specified) | 23%
CC(C)Oc1ccc(CNC(=O)c2ccc3c(c2)nc2n3CCCCC2)cc1 | -15%
FC(F)(F)c1cccc(-c2cc(-c3ccncc3)c3cncn3c2)c1 | -13%[44.1 µM]
Cc1cc(-c2nc3ncccc3[nH]2)c(C)[nH]1 | 28µM*!
O=S(=O)(c1ccc(F)cc1)N1CCOC[C@H](Oc2ccc(C(F)(F)F)cn2)C1 | i
CCN(CC)c1cc(CCC(=O)NCCCN2CCN(C)CC2)ccn1 | 13%
COc1ccc(Cn2c(=O)[nH]c3cc(C(=O)N4CCN(c5ccccc5)CC4)ccc3c2=O)cc1 | 3%
O=C(c1ccccc1)N1CCC2(CC1)Cc1ccccc1NC2=O | i
COc1ccc2oc(-c3ccc(C)c(NC(=O)c4ccc(-c5ccccc5[N+](=O)[O-])o4)c3)nc2c1 | -2%
O=C1CC(c2ccccc2)N(Cc2ccncc2)CCCN(S(=O)(=O)c2cccc(F)c2)CCN1 (stereo unspecified) | 0.5µM*
COCCn1c(CNC(=O)c2cc(OC)c(OC)c(OC)c2)nc2cccnc21 | -2%
NC(=O)c1ccccc1NC(=O)CN1c2ccccc2S(=O)(=O)c2ccccc21 | 10µM*
SMILES | Pf Dd2 growth
O=C(c1ccc2c(c1)OCO2)N1CCC(N2CCNC2=O)CC1 | 10%
COCCNC(=O)CSc1nc2cc3c(cc2c(=O)n1CCCCCC(=O)NCc1ccc(OC)cc1)OCO3 | 0%
Cc1cccc(CNC(=O)c2c(C)noc2-c2ccc(C(C)(C)C)cc2)c1 | -11%
CCOc1ccc(NC(=O)c2cnn3c2NC(c2cccc(OC)c2)=CC3c2ccccc2)cc1 (stereo unspecified) | 1.4µM*
Cc1ccc(-c2ccc(=O)n(Cc3ccc(F)cc3)n2)cc1 | 7%
COc1ccc(Cl)cc1NC(=O)c1c(NCc2cccnc2)sc2c1CCCC2 | 11µM*
O=C(Cn1nc2c(cc1=O)CCCC2)NC1CCCCC1 | -3%
Cc1cccc(Cn2c(=O)n(CC3CCC(C(=O)NC(C)C)CC3)c(=O)c3sccc32)c1 (stereo unspecified) | -5%
CN(C)[C@@H]1CN(C(=O)c2ccco2)CC[C@]1(O)c1ccccc1 | 7%[5.79 µM]
Cc1ccccc1-c1cnc2[nH]cc(CC(=O)NCc3cccnc3)c2c1 | -15%[44.1 µM]
COC(=O)[C@@H]1Cc2c([nH]c3ccccc23)[C@H]2C[C@@H](NCCNC(C)=O)C[C@@H](c3ccccc3)N21 | -14%
CCc1cccc(C)c1NC(=O)Cn1ccn(-c2cccc(OC)c2)c(=O)c1=O | i
CSc1cccc(NC(=O)Cn2ccn3nc(-c4ccc(F)cc4)c(CO)c3c2=O)c1 | -1%
CC(C)CCN1CCNC(=O)C1CC(=O)NCc1ccc(O)cc1O (stereo unspecified) | 19%
O=C(c1ccc2c(c1)N(Cc1ccc(F)cc1)C(=O)c1ccccc1S2=O)N1CCOCC1 (stereo unspecified) | -15%
CCCc1cnc2c(c1SCC(=O)Nc1ccccc1OCC)c(=O)n(C)c(=O)n2C | 2%
CCc1ccc(-n2nc(C)c3c(C(=O)N4CCN(c5cccc(Cl)c5)CC4)cc(C)nc32)cc1 | 11µM*
COc1ccccc1C(=O)N1CCCn2nc(C)c(-c3ccccc3-c3ccccc3)c21 | -17%[44.1 µM]
